Experimental data published in PubChem BioAssay.
The source made the active and inactive calls.

Experiment: FRG1 expression reporter modulators in myotubes – cell-based, C2C12 myotubes, firefly/Renilla luciferase, luminescence, FRG1 inhibition for FSHD, primary screen (AID 1084)
Conditions: FRG1 promoter luciferase, higher = more signal, called active from +8 up or from −8 down

SMILES	z-score
O=C(OCCF)C1=CCC(c2cccc(Cl)c2)O1 (stereo not given)	-1.68 (inactive)
COC(=O)[C@@]1(Cc2ccc(OC)cc2)[C@H]2c3cc(C(=O)N4CCCC4)n(Cc4ccccn4)c3C[C@H]2CN1C(=O)c1ccccc1	2.78 (inactive)
CC(C)=CCCC(C)=CC(O)C1C=CC2C(=O)N(c3ccccc3)C(=O)C2N1Nc1ccccc1 (stereo not given)	-2.84 (inactive)
[N-]=[N+]=NCc1ccccc1[C@H]1OC(c2ccc(OCCCO)cc2)=N[C@@]1(CCS(=O)(=O)c1ccccc1)C(=O)N1CCOCC1	0.51 (inactive)
COC(=O)[C@@]1(Cc2ccccc2)[C@H]2c3cc(C(=O)N4CCCC4)n(Cc4ccc(C)o4)c3C[C@H]2CN1C(=O)c1ccccc1	0.0318 (inactive)
CC(C)OC(=O)CC(=O)CC(O)c1ccc(C#N)cc1 (stereo not given)	-0.711 (inactive)
[N-]=[N+]=NCc1ccccc1C[C@]1(C(=O)O)N=C(c2ccc(OCCCO)cc2)O[C@H]1c1ccccc1	-2.33 (inactive)
COC(=O)[C@@]1(Cc2ccc(OC)cc2)[C@H]2c3cc(C(=O)N(C)C)n(Cc4c(OC)[nH]cc(C)c4=O)c3C[C@H]2CN1C(=O)c1ccccc1	-1.04 (inactive)
O=c1cccc(CCc2ccccc2)o1	1.17 (inactive)
CCCCCCCCCCC(O)C1C=CC2C(=O)N(Cc3ccccc3)C(=O)C2N1n1cnnc1 (stereo not given)	1.91 (inactive)
COC(=O)C[C@@H]1C[C@H](C)[C@]2(O1)C(=O)N(Cc1ccccc1)c1ccc(NC(C)=O)cc12	0.74 (inactive)
C=CCOC(=O)[C@@H]1[C@H]2C(=O)O[C@H](c3ccccc3)[C@H](c3ccccc3)N2[C@H](c2ccc(OCCOC(=O)[C@@H]3C[C@@H]4C(=O)NCC(=O)N4[C@@H]3c3cccc(OCCO)c3)cc2)[C@@]12C(=O)Nc1ccc(I)cc12	0.536 (inactive)
CCCC[C@H]1OB(O)C[C@H]2C1=C(C)C[C@H]1C(=O)N(Cc3ccccc3)C(=O)[C@H]12	0.758 (inactive)
CC1CC/C=C\[C@H]2OC34C=CCN(Cc5ccccc5)C(=O)[C@H]3N(CCCCCO)C(=O)[C@@H]4C2C(=O)O1 (stereo not given in full)	0.367 (inactive)
CN(C)CCCNC(=O)[C@@]1(Cc2ccccc2I)c2ccccc2C(=O)N(Cc2ccccc2C(F)(F)F)[C@H]1c1ccc(CO)cc1	-1.1 (inactive)
COc1ccc([Si](C)(C)[C@@H]2[C@@H](CC(=O)N3CCC[C@H]3CO)O[C@]3(C(=O)N(C)c4c(Br)cc(C)cc43)[C@H]2C)cc1	-1.53 (inactive)
COCC1=C2[C@@H](CCc3ccccc3)OB(O)C[C@@H]2[C@@H]2C(=O)N(Cc3ccccc3)C(=O)[C@@H]2C1	-3.66 (inactive)
COCCOC(=O)N1C(=O)[C@@]2(c3ccccc31)[C@H](C(=O)NC[C@H](O)c1ccccc1)[C@H]1C(=O)O[C@H](c3ccccc3)[C@H](c3ccccc3)N1[C@@H]2c1ccc(OCCO)cc1	-0.31 (inactive)

SMILES	z-score
C=CC[C@@H](OC(=O)Nc1ccc(OC)cc1)c1ccc(O)c2ccccc12	6.38 (inactive)
COCCOC(=O)N1C(=O)[C@@]2(c3cc(C#CCCO)ccc31)[C@H](c1ccccc1OCCO)N1[C@H](c3ccccc3)[C@H](c3ccccc3)OC(=O)[C@H]1[C@@H]2C(=O)N1CCN(c2ncccn2)CC1	-1.54 (inactive)
CCC[C@@H]1C=C(C(=O)O)[C@H](c2ccc(C)cc2)N1S(=O)(=O)c1ccc(C)cc1	-1.09 (inactive)
COc1ccc(C(O)C2C=CC3C(=O)N(c4ccccc4)C(=O)C3N2Nc2ccc([N+](=O)[O-])cc2)cc1OCc1ccccc1 (stereo not given)	0.565 (inactive)
O=C/C=C/c1ccc2c(c1)OCO2	-0.779 (inactive)
CN(C)C(=O)[C@@]1(CCC(=O)OC(C)(C)C)N=C(c2ccc(OCCCO)cc2)O[C@H]1c1ccccc1	-0.624 (inactive)
C=C(C(=O)CC[C@H](OC(C)=O)c1ccc(OCCO)cc1)C(C)C	-2.5 (inactive)
O=c1cccc(C=Cc2ccccc2)o1	0.242 (inactive)
C=CCC(OC(C)=O)[C@@H]1[C@@H](N(Cc2cccc3ccccc23)C(=O)c2cccc3ccccc23)c2cc(OCCCO)ccc2N1C(=O)c1ccc2ccccc2n1 (stereo not given in full)	-2.01 (inactive)
COc1ccc(CCNC(=O)[C@@]2(c3ccc([N+](=O)[O-])cc3)CC(=O)N(CC34CC5CC(CC(C5)C3)C4)[C@@H]2c2ccc(CO)cc2)cc1	-0.0918 (inactive)
COCCOC(=O)N1C(=O)[C@@]2(c3ccccc31)[C@H](C(=O)Nc1nc3ccccc3s1)[C@H]1C(=O)O[C@H](c3ccccc3)[C@H](c3ccccc3)N1[C@@H]2c1ccc(OCCO)cc1	2.77 (inactive)
CC(C)(C)OC(=O)CC[C@@]1(C(=O)NCCN2CCOCC2)N=C(c2ccc(OCCCO)cc2)O[C@@H]1c1ccccc1	0.951 (inactive)
C=CC(COC(C)=O)NS(=O)(=O)c1ccc(Br)cc1 (stereo not given)	-0.747 (inactive)
[N-]=[N+]=Nc1ccccc1[C@H]1OC(c2ccc(OCCCO)cc2)=N[C@@]1(CCS(=O)(=O)c1ccccc1)C(=O)O	3.83 (inactive)
CC(C)NC(=O)[C@@H]1c2ccccc2C(=O)N(Cc2ccccc2)[C@H]1c1ccc(CO)cc1	-1.1 (inactive)
COCCOC(=O)N1C(=O)[C@@]2(c3cc(C#CCC(C(=O)OC)C(=O)OC)ccc31)[C@H](c1ccc(O)cc1)N1[C@H](c3ccccc3)[C@H](c3ccccc3)OC(=O)[C@H]1[C@@H]2C(N)=O	-0.4 (inactive)
CC(C)c1ccc(NN2C(C(O)c3cccc(O)c3)C=CC3C(=O)N(c4ccccc4)C(=O)C32)cc1 (stereo not given)	-1.04 (inactive)
